Assay [1] in a line: compound effects on lung adenocarcinoma cell viability – A549, calcein-AM fluorescence, 48 h, basal, profiling panel (AID 1162). The note with it: higher = more signal.
The nature of assay [2]: compound effects on differentiated 3T3-L1 adipocyte viability – cell-based, 3T3-L1 adipocytes, calcein-AM fluorescence, 48 h, basal, profiling panel (AID 1163). Particulars: 3T3-L1 adipocytes viability, higher = more signal.
Assay [3] is described as follows: compound effects on hepatocellular carcinoma cell viability – HepG2, calcein-AM fluorescence, 48 h, basal, profiling panel (AID 1164). Particulars: higher = more signal.
Assay [4] in a line: compound effects on multiple myeloma cell viability – MM1S, calcein-AM fluorescence, 48 h, basal, profiling panel (AID 1165).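 Also: viability of MM1S multiple myeloma cells under basal unstimulated conditions.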 The note with it: higher = more signal.
A short description of assay [5]: calcein-AM signal in unstimulated myeloma cells – cell-based, calcein-AM fluorescence, 48 h, PK04 Diversity Set, profiling panel (AID 1166).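 Also: cells grown under basal conditions without added stimulus.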 The note with it: RPMI8226 myeloma viability, higher = more signal.
Assay [6] in a line: JC-1 mitochondrial signal, unstimulated HepG2 cells – cell-based, JC-1 fluorescence, 24 h, 100 nL compound, profiling panel (AID 1167). Particulars: HepG2 mitochondrial potential, higher = more signal.
The nature of assay [7]: JC-1 mitochondrial signal, unstimulated adipocytes – cell-based, JC-1 fluorescence, 3T3-L1 adipocytes, 24 h, 100 nL compound, profiling panel (AID 1168). The note with it: JC-1 mitochondrial fluorescence, higher = more signal, called active from +8 up or from −8 down.
Assay [8] in a line: JC-1 mitochondrial signal, unstimulated myeloma cells – cell-based, JC-1 fluorescence, RPMI8226, 24 h, 100 nL compound, profiling panel (AID 1169). The note with it: JC-1 mitochondrial potential fluorescence, higher = more signal.
Assay [9] is described as follows: JC-1 mitochondrial signal, unstimulated MM1S myeloma – cell-based, JC-1 fluorescence, 24 h, 100 nL compound, profiling panel (AID 1170). The note with it: MM1S mitochondrial potential, higher = more signal.
A short description of assay [10]: resazurin metabolic signal in A549 cells – cell-based, resazurin fluorescence, 24 h, PK04 Diversity Set, profiling panel (AID 1171). The note with it: A549 viability, higher = more signal, called active from +8 up or from −8 down. Background: The colour change of resazurin is a common sign of viable cells or microbes.

Calls of active or inactive are those of the source.
Also: test concentration not given here.

For `O=C1[C@H]2[C@H]3[C@H](O)[C@H](O)CC(=NOC[C@@H](O)COCc4ccco4)[C@@H]3CC[C@H]2C(=O)N1c1ccc(F)cc1F`, the z-score was -0.2 in assay [1]; 0.165 in assay [2]; -1.22 in [3]; 0.136 in assay [4]; -1.11 in [5]; 0.42 in assay [6]. Moreover, the z-score was -0.116 (inactive) in [7], -0.0126 in [8], -0.221 in assay [9] and 0.24 (inactive) in [10].
As for `CN1C(=O)[C@@]2(CCC(=O)OC(C)(C)C)N=C(c3ccc(OCCCO)cc3)O[C@H]2c2ccccc21`, the z-score is 0.575 in assay [1]; 1.36 in [2]; -0.614 in [3]; -1.85 in [4]; -3.45 in [5]; 0.543 in assay [6]. For the same molecule, the z-score in [7] is -0.207 (inactive); in assay [8], -1.18; in assay [9], -0.696; in assay [10], -0.54 (inactive).
Turning to `CCN1C(=O)[C@H]2[C@H]3[C@H](O)C=CC(=O)[C@@H]3CC[C@H]2C1=O`, the z-score was 0.331 in assay [1]; 0.368 in assay [2]; 0.733 in assay [3]; -0.434 in [4]; 0.197 in [5]; 0.234 in assay [6]. Also, the z-score was -0.661 (inactive) in [7], -0.408 in assay [8], 1.5 in assay [9] and 0.459 (inactive) in assay [10].
Turning to `COC(=O)[C@H](C)NC(=O)[C@@H](C)CO`, the z-score is -0.562 in [1]; 0.945 in assay [2]; -0.524 in assay [3]; 0.363 in [4]; -1.21 in [5]; -0.355 in [6]. In addition, the z-score was -0.0968 (inactive) in [7], -0.04 in assay [8], 0.384 in [9] and -0.939 (inactive) in assay [10].
As to `CCc1cccc(NC(=O)O[C@H]2[C@H](OC(=O)Nc3ccc4c(c3)OCO4)[C@@H](OC(=O)Nc3ccc4c(c3)OCO4)[C@@H](OC)O[C@@H]2CO)c1`, the z-score in assay [1] is -1.1; in [2], 0.29; in assay [3] it was -1.66; in assay [4], -1.33; in [5] it was -0.976; in assay [6] it was 0.0535. Also, the z-score is 0.892 (inactive) in assay [7], -0.806 in assay [8], -0.503 in assay [9] and 0.735 (inactive) in assay [10].
As to `CN(C)CCCNC(=O)[C@@H]1c2ccccc2C(=O)N(Cc2ccccc2)[C@H]1c1ccc(CO)cc1`, the z-score in [1] was 2.34; in assay [2], 0.917; in assay [3], 1.31; in [4], -0.0214; in [5], 0.932; in assay [6] it was 1.89. Also, the z-score in assay [7] is 0.418 (inactive); in assay [8], 0.0996; in assay [9] it was 0.108; in [10], 0.534 (inactive).
For the molecule `COC(=O)[C@@]1(Cc2ccc(F)cc2)[C@H]2c3cc(C(=O)N(C)C)n(Cc4ccc(OC)c(OC)c4)c3C[C@H]2CN1C(=O)c1ccccc1`, the z-score in [1] is -0.74; in [2], 0.272; in [3], -1.36; in assay [4], -1.13; in assay [5] it was -2.04; in [6] it was 0.594. In addition, the z-score in assay [7] was -0.512 (inactive); in assay [8] it was 0.0709; in assay [9], -0.7; in [10], -0.507 (inactive).
Consider `[N-]=[N+]=Nc1ccccc1C[C@@]1(C(N)=O)N=C(c2ccc(OCCCO)cc2)O[C@@H]1c1ccccc1`, for which the z-score in [1] is -0.391; in assay [2], 1.73; in assay [3], -0.515; in assay [4], -2.86; in [5] it was -2.94; in [6], 0.57. The z-score is -0.433 (inactive) in [7], -0.778 in assay [8], -0.988 in assay [9] and -0.732 (inactive) in assay [10].
For `COCCCNC(=O)[C@@]1(CCS(=O)(=O)c2ccccc2)N=C(c2ccc(OCCCO)cc2)O[C@H]1c1ccccc1`, the z-score in assay [1] is 2.27; in assay [2] it was 0.217; in [3] it was 1.84; in assay [4], -0.345; in assay [5], -0.193; in assay [6] it was 0.887. Besides, the z-score is -0.468 (inactive) in assay [7], 0.243 in assay [8], 0.508 in assay [9] and 0.486 (inactive) in assay [10].
Regarding `COCCCNC(=O)[C@]1(Cc2ccccc2)N=C(c2ccc(OCCCO)cc2)O[C@@H]1c1ccccc1`, the z-score in assay [1] was -0.2; in assay [2] it was 0.346; in assay [3] it was 0.0484; in assay [4], -2.27; in assay [5], -0.701; in assay [6], -0.175. Besides, the z-score in [7] is 0.492 (inactive); in [8], -0.286; in assay [9] it was -0.498; in assay [10] it was 2.67 (inactive).
For the molecule `C=CCOC(=O)[C@H]1[C@@H]2C(=O)O[C@@H](c3ccccc3)[C@@H](c3ccccc3)N2[C@@H](c2ccc(OCCOC(=O)[C@H]3C[C@H]4C(=O)N5CCC[C@H]5C(=O)N4[C@H]3c3cccc(OCCO)c3)cc2)[C@]12C(=O)Nc1ccc(I)cc12`, the z-score in assay [1] was -0.0113; in assay [2], 0.199; in [3], 0.144; in assay [4] it was 0.817; in assay [5], -0.452; in [6], -0.0589. In addition, the z-score in assay [7] is -0.518 (inactive); in [8], -0.855; in [9] it was -0.122; in assay [10], 0.9 (inactive).
Regarding `CC(C)=NOCc1ccc(-c2cc(-c3ccccc3)no2)cc1`, the z-score in assay [1] was 0.947; in assay [2] it was 0.0379; in [3] it was 0.433; in assay [4] it was 0.283; in [5], -1.14; in [6] it was -0.49. Besides, the z-score in assay [7] was -0.618 (inactive); in assay [8] it was 0.825; in assay [9], -0.152; in [10] it was -0.589 (inactive).
For the molecule `COc1cccc([C@H]2Oc3ccc(OC)cc3C(=NO[C@H](C)c3cn([C@@H]4COC[C@H]4O)nn3)[C@@H]2O)c1`, the z-score in assay [1] is -1.3; in assay [2], 0.67; in [3], -0.428; in [4] it was -0.717; in assay [5] it was -0.786; in [6], -0.832. The z-score in assay [7] was 0.839 (inactive); in [8], 0.161; in assay [9] it was -0.761; in assay [10], -0.481 (inactive).
In the case of `CC(C)N1CC=CC23O[C@@H]4C=CCCOC(=O)C4[C@H]2C(=O)N(CCCCCCO)[C@@H]3C1=O` (stereo not given in full), the z-score in assay [1] is 0.647; in assay [2], -0.505; in assay [3], 0.677; in assay [4] it was 0.585; in assay [5], 0.788; in assay [6], 0.614. Moreover, the z-score in [7] is 0.294 (inactive); in assay [8], 0.936; in assay [9], -0.768; in [10], 0.711 (inactive).

(Values after PubChem BioAssay.)
